# Measured values taken from PubChem BioAssay.
# Active and inactive are the calls of the source. Unless noted, the rule behind the calls is not given here.
# How the values were obtained:
# [1] = resazurin metabolic signal in HepG2 cells – cell-based, resazurin fluorescence, 24 h, PK04 Diversity Set, profiling panel (AID 1172); conditions: HepG2 viability, higher = more signal
# [2] = budding yeast growth changes without added modifier – OD600, strain BY4716, 24 h, basal condition, primary screen (AID 1173); conditions: S. cerevisiae BY4716 growth, OD600, 24 h; higher = more signal, called active from +8 up or from −8 down
# [3] = viability profiling in MM1S myeloma cells – cell-based, resazurin fluorescence, basal, 24 h, PK04 Diversity Set, profiling panel (AID 1174); conditions: higher = more signal, called active from +8 up or from −8 down;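 note: MM1S multiple myeloma cell line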
# [4] = target: Dihydroorotate dehydrogenase (quinone), mitochondrial (Plasmodium falciparum (isolate 3D7)) (UniProt Q08210); test: inhibition of P. falciparum DHODH – biochemical, C-terminal His tag, absorbance 600 nm, primary screen (AID 1175); conditions: PfDHODH enzyme, DCIP absorbance 600 nm; higher = more signal, called active from +8 up or from −8 down;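 note: recombinant parasite enzyme with a five histidine tag at its C terminus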
# Sequence of Dihydroorotate dehydrogenase (quinone), mitochondrial (Plasmodium falciparum (isolate 3D7)) (Q08210 whole entry, looked up): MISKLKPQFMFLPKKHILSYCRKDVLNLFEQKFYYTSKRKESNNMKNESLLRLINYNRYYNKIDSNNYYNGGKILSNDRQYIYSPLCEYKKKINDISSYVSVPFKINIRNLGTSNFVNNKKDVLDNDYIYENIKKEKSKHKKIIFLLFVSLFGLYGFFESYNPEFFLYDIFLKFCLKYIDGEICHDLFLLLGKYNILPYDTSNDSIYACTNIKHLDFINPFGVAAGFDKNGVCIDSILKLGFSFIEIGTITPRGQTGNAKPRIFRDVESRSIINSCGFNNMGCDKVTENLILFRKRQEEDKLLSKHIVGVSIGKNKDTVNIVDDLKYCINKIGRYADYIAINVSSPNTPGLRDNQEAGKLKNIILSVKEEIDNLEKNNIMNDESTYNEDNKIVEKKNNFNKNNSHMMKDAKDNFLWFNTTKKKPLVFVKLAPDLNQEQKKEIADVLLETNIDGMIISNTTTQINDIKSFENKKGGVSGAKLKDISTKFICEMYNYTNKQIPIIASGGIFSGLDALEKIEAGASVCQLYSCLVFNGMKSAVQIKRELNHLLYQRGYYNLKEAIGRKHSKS
# [5] = inhibition of PAO1 biofilm formation – strain PAO1, LB-PBS medium, absorbance 600 nm, primary screen (AID 1176); conditions: P. aeruginosa PAO1 growth/biofilm, A600, 12 h; higher = more signal
# [6] = growth modulation of vineyard yeast isolate – strain RM11-1a, OD600, basal, 24 h, primary screen (AID 1177);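 note: cultures grown under basal conditions with no added stressor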; conditions: S. cerevisiae RM11-1a growth, OD600, 24 h; higher = more signal, called active from +8 up or from −8 down
# [7] = growth of efflux-deficient E. coli DRC39 – strain DRC39, OD650, 24 h, E. coli filamentation inducers, primary screen (AID 1178);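 note: growth measured as culture turbidity by optical density at 650 nm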; conditions: E. coli DRC39 acrAB, higher = more signal, called active from +8 up or from −8 down
# [8] = growth of efflux-deficient E. coli DRC39 – strain DRC39, OD650, 48 h, E. coli filamentation inducers, primary screen (AID 1179);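 note: screen aims at cell division blockers that make cells filament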; conditions: E. coli DRC39 delta-acrAB growth, higher = more signal, called active from +8 up or from −8 down
# [9] = viability profiling in RPMI8226 myeloma cells – cell-based, resazurin fluorescence, basal, 24 h, PK04 Diversity Set, profiling panel (AID 1180); conditions: higher = more signal;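 note: RPMI8826 multiple myeloma cell line at 5000 cells per well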
# [10] = target: E3 ubiquitin-protein ligase XIAP (Homo sapiens) (UniProt P98170); test: small molecules binding XIAP protein – biophysical, small-molecule microarray, fluorescence 635 nm, primary screen (AID 1181); conditions: higher = more signal;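 note: score merges 667 nm emission and signal to noise over triplicate slides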
# Sequence of E3 ubiquitin-protein ligase XIAP (Homo sapiens) (P98170 whole entry, looked up, the tested form may be a part): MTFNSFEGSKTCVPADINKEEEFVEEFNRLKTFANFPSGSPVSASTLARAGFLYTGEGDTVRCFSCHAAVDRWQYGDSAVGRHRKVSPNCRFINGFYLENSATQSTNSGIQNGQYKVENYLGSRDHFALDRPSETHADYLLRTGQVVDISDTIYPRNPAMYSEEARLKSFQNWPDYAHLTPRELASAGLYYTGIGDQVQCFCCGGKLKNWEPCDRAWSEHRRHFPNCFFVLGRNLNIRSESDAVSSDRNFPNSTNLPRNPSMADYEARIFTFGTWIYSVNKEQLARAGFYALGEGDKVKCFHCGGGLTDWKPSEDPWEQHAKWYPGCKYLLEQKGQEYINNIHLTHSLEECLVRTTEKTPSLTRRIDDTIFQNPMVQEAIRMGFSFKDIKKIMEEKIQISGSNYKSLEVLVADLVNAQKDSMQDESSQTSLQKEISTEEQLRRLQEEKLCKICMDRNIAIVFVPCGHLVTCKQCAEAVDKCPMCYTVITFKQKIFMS
# [11] = test system: XIP peptide (Xip251-270) binding; test: XIP fragment 251-270 binding compounds – biochemical, small-molecule microarray, fluorescence 635/667 nm, 0.1 µg/mL protein, primary screen (AID 1182); conditions: fluorescent protein binding, 635 nm, higher = more signal, called active from +8 up or from −8 down
# XIP peptide (Xip251-270) = test: compounds binding XIP fragment 251-270 – biochemical, small-molecule microarray, fluorescence 635/667 nm, 0.5 µg/mL protein, primary screen (AID 1183); conditions: fluorescence 635 nm, higher = more signal
# [12] = blood-stage malaria parasite viability loss – strain 3D7, DAPI fluorescence, 100 nL, primary screen (AID 1184);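 note: parasites grown inside human red blood cells in medium with human serum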; conditions: P. falciparum 3D7 growth, 3 d, higher = more signal
# [13] = target: Homeobox protein Hox-A13 (Mus musculus) (UniProt Q62424); test: disruptors of Hoxa13 oligonucleotide interaction – biochemical, fluorescence polarization, labeled oligonucleotide, primary screen (AID 1185); conditions: Hoxa13:DNA binding, 15 min, higher = more signal, called active from +8 up or from −8 down
# Sequence of Homeobox protein Hox-A13 (Mus musculus) (Q62424 whole entry, looked up): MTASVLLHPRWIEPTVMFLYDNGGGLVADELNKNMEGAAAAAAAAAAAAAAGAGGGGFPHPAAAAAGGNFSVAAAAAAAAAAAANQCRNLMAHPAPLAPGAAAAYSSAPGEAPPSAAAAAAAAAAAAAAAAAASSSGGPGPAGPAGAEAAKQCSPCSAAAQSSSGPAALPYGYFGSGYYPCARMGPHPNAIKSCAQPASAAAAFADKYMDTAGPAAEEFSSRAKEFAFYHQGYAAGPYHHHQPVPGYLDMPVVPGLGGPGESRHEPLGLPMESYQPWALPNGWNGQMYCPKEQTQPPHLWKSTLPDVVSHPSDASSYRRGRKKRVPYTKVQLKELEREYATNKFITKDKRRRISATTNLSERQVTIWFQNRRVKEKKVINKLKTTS
# [14] = blockers of DNA damage checkpoint Chk1 activation – imaging, HeLa, hydroxyurea, phospho-Chk1 antibody, percent positive cells, primary screen (AID 1186); conditions: hydroxyurea-induced phospho-Chk1 immunofluorescence imaging, higher = more signal
# [15] = blockers of DNA damage checkpoint Chk1 activation – imaging, HeLa, hydroxyurea, phospho-Chk1 nuclear intensity, primary screen (AID 1187); conditions: hydroxyurea-induced phospho-Chk1 immunofluorescence imaging, higher = more signal
SMILES,z-score [1],z-score [2],z-score [3],composite z-score [4],z-score [5],z-score [6],z-score [7],z-score [8],z-score [9],composite z-score [10],composite z-score [11],composite z-score (XIP peptide (Xip251-270)),z-score [12],z-score [13],z-score [14],z-score [15]
COC(=O)[C@@]1(Cc2ccccc2N=[N+]=[N-])N=C(c2ccc(OCCCO)cc2)O[C@H]1c1ccccc1CN=[N+]=[N-],-4.57,1.16 (inactive),-8.21 (active),0.648 (inactive),0.383 (inactive),0.992 (inactive),0.23 (inactive),0.887 (inactive),-7,0.264,0.367 (inactive),0.82,-2.29,1.05 (inactive),-0.352 (inactive),-0.735 (inactive)
Cc1ccc(S[C@]2(C(=O)NCCCN(C)C)CC(=O)N(Cc3ccccc3)[C@@H]2c2ccc(CO)cc2I)cc1,-0.896,-4.78 (inactive),-2.94 (inactive),-1.38 (inactive),-0.369 (inactive),-1.03 (inactive),-0.361 (inactive),-0.554 (inactive),-2.15,-0.0848,0.066 (inactive),0.119,0.0943,-2.06 (inactive),0.379 (inactive),0.637 (inactive)
C#CCCCON=C1C[C@@H](O)[C@@H](O)[C@@H]2[C@@H]3C(=O)N(Cc4ccc5c(c4)OCO5)C(=O)[C@@H]3CC[C@@H]12,0.606,0.532 (inactive),0.241 (inactive),0.175 (inactive),-0.993 (inactive),0.577 (inactive),0.571 (inactive),0.186 (inactive),1.42,0.0785,0.32 (inactive),0.104,-0.0159,-0.476 (inactive),,
C=C(CCCC)C(=O)CC[C@@H](OC(C)=O)c1ccccc1OCCO,-0.0263,-12.5 (active),0.304 (inactive),-2.71 (inactive),0.0022 (inactive),2.05 (inactive),0.662 (inactive),0.378 (inactive),-0.277,-0.193,0.144 (inactive),-1.02,-1.77,-4.53 (inactive),-0.21 (inactive),-0.223 (inactive)
CC(C)[Si](OCC[C@H]1O[C@]2(C(=O)N(Cc3ccccc3)c3ccccc32)[C@@H](C)[C@@H]1[Si](C)(C)O)(C(C)C)C(C)C,-0.563,-0.113 (inactive),0.115 (inactive),0.766 (inactive),-0.66 (inactive),1.11 (inactive),-0.297 (inactive),-0.837 (inactive),0.261,-0.142,-0.177 (inactive),0.457,-1.94,-0.292 (inactive),-0.558 (inactive),-0.322 (inactive)
O=C1O[C@H](c2ccccc2)[C@H](c2ccccc2)N2[C@H]1[C@@H](C(=O)NC[C@H](O)c1ccccc1)[C@]1(C(=O)Nc3ccc(C#CC4=CCCCC4)cc31)[C@H]2c1ccc(OCCO)cc1,0.0374,1.17 (inactive),-2 (inactive),-0.186 (inactive),2.05 (inactive),3.28 (inactive),-0.227 (inactive),0.262 (inactive),-3.18,-0.316,1.21 (inactive),0.658,-0.435,3.43 (inactive),-0.22 (inactive),-0.301 (inactive)
CC(C)[C@H]1NC(=O)[C@@]23C(=O)N[C@@H](Cc4ccccc4)C2[C@H](C)[C@@]2(C)O[C@H]2C3/C=C/C/C=C\CNC(=O)[C@H](C)NC1=O (stereo partly specified),-0.546,0.976 (inactive),0.323 (inactive),-0.0591 (inactive),1.13 (inactive),1.01 (inactive),-0.198 (inactive),-0.301 (inactive),0.142,-0.129,-0.311 (inactive),-0.791,-0.162,-6.31 (inactive),0.126 (inactive),0.42 (inactive)
C=CC[C@]1(C(=O)N2CCCCC2)N=C(c2ccc(OCCCO)cc2)O[C@H]1c1ccccc1N=[N+]=[N-],-0.0748,-0.807 (inactive),-1.91 (inactive),2.06 (inactive),0.274 (inactive),1.55 (inactive),0.16 (inactive),-0.58 (inactive),-1.15,1.74,1.01 (inactive),0.851,-2.21,-3.92 (inactive),-0.135 (inactive),0.224 (inactive)
C=C(CCCC)/C(=C/C[C@H](OC(=O)c1ccncc1)c1cccc(OCCO)c1)c1cc(C(=O)OC)ccc1OC,1.06,-0.0252 (inactive),0.585 (inactive),-1.61 (inactive),-0.988 (inactive),-0.549 (inactive),-0.232 (inactive),-0.0622 (inactive),0.15,-0.0916,2.08 (inactive),0.305,-3.26,-4.52 (inactive),-0.433 (inactive),-0.355 (inactive)
COC(=O)Cn1c(C(=O)N2CCCC2)cc2c1C[C@H]1CN(C(=O)c3ccccc3)[C@@](Cc3ccccc3)(C(=O)OC)[C@@H]21,-0.103,1.37 (inactive),-0.694 (inactive),0.0393 (inactive),0.619 (inactive),0.965 (inactive),-0.244 (inactive),0.172 (inactive),-1.34,0.107,0.564 (inactive),0.535,-0.252,-4.99 (inactive),-1.29 (inactive),-0.687 (inactive)
COc1ccc(C(O)C2C=CC3C(=O)N(C)C(=O)C3N2N2CCCCC2)cc1OCc1ccccc1 (stereo unspecified),1.06,-1.21 (inactive),0.0046 (inactive),1.05 (inactive),0.779 (inactive),1.26 (inactive),-0.738 (inactive),-0.811 (inactive),-2.38,-0.0937,-0.001 (inactive),0.582,-0.303,-4.76 (inactive),0.245 (inactive),-0.0779 (inactive)
CCCC[C@@H]1C[C@H]1[C@@H](NC(=O)c1cccs1)c1ccc(Cl)cc1,-0.513,0.831 (inactive),-0.0593 (inactive),-3.8 (inactive),2.82 (inactive),0.595 (inactive),-0.249 (inactive),-0.586 (inactive),0.513,0.267,0.0874 (inactive),-0.0771,-0.911,-0.736 (inactive),-0.207 (inactive),0.205 (inactive)
COC(=O)[C@@]1(Cc2ccc(OC)cc2)[C@H]2c3cc(C(=O)N(C)C)n(CCc4ccc(OC)c(Br)c4)c3C[C@H]2CN1C(=O)c1ccccc1,-0.575,1.36 (inactive),-2.09 (inactive),0.125 (inactive),1.22 (inactive),0.961 (inactive),-0.307 (inactive),-0.025 (inactive),-3.63,-0.0848,0.717 (inactive),0.351,-1.28,-0.511 (inactive),1.02 (inactive),0.463 (inactive)
C=CC[C@@]1(C(=O)NCC(O)CO)N=C(c2ccc(OCCCO)cc2)O[C@@H]1c1ccccc1CN=[N+]=[N-] (stereo partly specified),-0.192,-1.14 (inactive),-0.754 (inactive),0.592 (inactive),0.385 (inactive),-0.0334 (inactive),0.613 (inactive),1.52 (inactive),0.516,0.254,0.336 (inactive),-0.105,-2.34,-2.67 (inactive),-0.691 (inactive),-0.873 (inactive)
CC(c1ccccc1)C(O)C1C=CC2C(=O)N(C)C(=O)C2N1N(c1ccccc1)c1ccccc1 (stereo unspecified),-1.22,-0.0972 (inactive),-1.91 (inactive),-0.0374 (inactive),0.419 (inactive),0.265 (inactive),-0.502 (inactive),-0.0284 (inactive),-1.8,-0.0918,0.0311 (inactive),-0.62,-0.141,-4.26 (inactive),0.75 (inactive),-0.173 (inactive)
O=C(N1CCCCC1)[C@@]1(CCS(=O)(=O)c2ccccc2)N=C(c2ccc(OCCCO)cc2)O[C@H]1c1ccccc1,0.233,0.0247 (inactive),-2.91 (inactive),1.05 (inactive),-1.01 (inactive),0.0929 (inactive),1.33 (inactive),0.561 (inactive),-2.78,0.198,-0.43 (inactive),0.23,-2.24,-3.65 (inactive),-0.61 (inactive),-0.262 (inactive)
COc1ccc([Si](C)(C)[C@@H]2[C@@H](CCO)O[C@]3(C(=O)N(Cc4ccccc4)c4ccccc43)[C@H]2C)cc1,-1,0.212 (inactive),-0.604 (inactive),0.825 (inactive),0.13 (inactive),0.347 (inactive),0.916 (inactive),-0.326 (inactive),-0.372,-0.232,0.151 (inactive),0.283,-1.96,0.563 (inactive),-0.0106 (inactive),0.402 (inactive)
COC(=O)[C@@]1(Cc2ccc(OC)cc2)[C@H]2c3cc(C(=O)N(C)C)n(Cc4ccc(C)c(F)c4F)c3C[C@H]2CN1C(=O)c1ccccc1,0.819,1.45 (inactive),0.468 (inactive),0.164 (inactive),0.0944 (inactive),2.26 (inactive),0.423 (inactive),-0.373 (inactive),1.37,0.385,-0.0903 (inactive),0.465,-1.13,-1.93 (inactive),0.758 (inactive),0.0937 (inactive)
